Data taken from PubChem BioAssay (NCATS).
Inconclusive results are not listed. Activity calls are given as the source filed them. Calls come from the whole dose curve; as a rule, active = well fitted inhibition curve with a large enough effect; inconclusive = small, poorly fitted or top-dose-only effect; inactive = flat fitted curve, though single readings scatter.

Columns and labels:
Assay in all cases: Cytotoxic Profiling of Annotated Libraries Using Quantitative High-Throughput Screening (AID 1296008); note: nearly all actives have a fitted effect of over 60% in size
Conditions in all cases: Five cell lines viability, CellTiter-Glo ATP luminescence, 48-72 h; max response: hits give low values
CRL-7250 = system: CRL-7250
Summary of the method: (§1)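 Compounds were pin-transferred onto cells and incubated 48 or 72 hr at 37 degree Celsius, 95% humidity. CellTiter-Glo was added, plates sat 10 min at room temperature, then ATP-coupled luminescence was imaged as the viability read-out.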

HEK293 = system: HEK293
Summary of the method: as §1

HaCat = system: HaCat
Summary of the method: as §1

KB-3-1 = system: KB-3-1
Summary of the method: as §1

NIH3T3 = system: NIH3T3
Summary of the method: as §1

Measured: max response
% is set by controls: 0 for no effect and ±100 for the full control effect.

CC(=O)OCCC(C)CCC1C(C)(O)CCC2C(C)(C)CCCC21C (stereo not given)
inactive: CRL-7250 -8.91% | HEK293 | HaCat -0.371% | KB-3-1 | NIH3T3 -3.93%

CC(=O)O[C@H]1[C@H](Oc2ccccc2COC(=O)C2(O)C=CCCC2=O)O[C@H](CO)[C@@H](O)[C@@H]1O (stereo not given in full)
inactive: CRL-7250 3.12% | HEK293 | HaCat 3.69% | KB-3-1 6.43% | NIH3T3 0.519%

CC(C)(O)C1=CCC23COC(C2)C(O)(C(=O)O)CCC13 (stereo not given)
inactive: CRL-7250 | HEK293 | HaCat | KB-3-1 2.8% | NIH3T3

COC1=CC(=O)O[C@@H](/C=C/c2ccccc2)[C@@H]1O
inactive: CRL-7250 | HEK293 | HaCat 4.5% | KB-3-1 | NIH3T3

C[C@@H]1CC[C@]2(C(=O)O)CC[C@]3(C)C(=CCC4[C@]5(C)C(CC[C@]43C)C(C)(C)[C@@H](O)[C@H](O)[C@@H]5O)C2[C@]1(C)O (stereo not given in full)
inactive: CRL-7250 -2.7% | HEK293 | HaCat | KB-3-1 | NIH3T3 -3.49%

O=C(/C=C/c1ccccc1)OCC1=CC[C@@H]2C(C(=O)O)=CO[C@@H](O[C@@H]3O[C@H](CO)[C@@H](O)[C@H](O)[C@H]3O)[C@H]12
inactive: CRL-7250 | HEK293 | HaCat 0.992% | KB-3-1 | NIH3T3

COc1ccccc1CC(C(=O)O)N(C)C(=O)c1ccccc1 (stereo not given)
inactive: CRL-7250 0.437% | HEK293 | HaCat 1.79% | KB-3-1 2.61% | NIH3T3 -9.18%

O=C1Nc2ccc(O)cc2O[C@H]1O[C@@H]1O[C@H](CO)[C@@H](O)[C@H](O)[C@H]1O
inactive: CRL-7250 -3.66% | HEK293 | HaCat | KB-3-1 | NIH3T3
